TbPYK inhibitor: qHTS of Trypanosoma Brucei Inhibitors | actives 0.12% (n = 410,000) | Potency, µM (top dose mostly 76.8 µM), inactives show at the top dose activity, negative = inhibition, usual class: inhibitors | pyruvate kinase (Trypanosoma brucei), Q57TT1 | TbPYK enzyme, Kinase-Glo Plus ATP luminescence, 45 min; further: on the % scale 0 is the no-effect control and ±100 the full control effect; nearly all actives have a fitted effect of over 50% in size
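TbPYK + substrate in 50 mM TEA pH 7.2, 100 mM KCl, 10 mM MgCl2, 0.05% BSA, 0.01% Tween-20; cpd pinned; ADP 130 uM final; 45 min RT; Kinase-Glo Plus 10 min; luminescence endpoint.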
AmpC no deterg: qHTS Inhibitors of AmpC Beta-Lactamase (assay without detergent); AmpC nitrocefin hydrolysis, absorbance 480 nm, 0.0001% Triton; AID 485341, 2010; actives 0.52% (n = 330,000); Potency, µM (highest dose often 57.1 µM), without a hit: top-dose activity change, negative = inhibition, actives largely listed as inhibitors; P00811;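 further: plate controls were no compound for no effect and no enzyme for full effect; nearly all actives have a fitted effect of over 20% in size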
Target sequence (P00811 whole entry, looked up): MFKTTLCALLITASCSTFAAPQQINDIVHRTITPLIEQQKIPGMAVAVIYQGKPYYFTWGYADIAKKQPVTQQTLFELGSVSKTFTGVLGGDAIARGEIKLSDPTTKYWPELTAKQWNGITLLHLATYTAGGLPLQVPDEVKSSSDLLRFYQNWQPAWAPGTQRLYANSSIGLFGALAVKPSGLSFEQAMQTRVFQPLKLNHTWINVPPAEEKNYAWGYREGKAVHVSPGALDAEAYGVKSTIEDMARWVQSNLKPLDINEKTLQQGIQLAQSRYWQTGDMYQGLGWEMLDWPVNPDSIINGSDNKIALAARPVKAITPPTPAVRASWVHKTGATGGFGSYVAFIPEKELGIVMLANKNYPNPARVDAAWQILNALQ
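20 mM phosphate pH 7.0 + 0.01% (detergent screen) or 0.0001% Triton X-100; 5.3 nM AmpC reagent; cpd preinc 15 min RT; nitrocefin (800 uM stock) to start; A480 q20 s × 4 min; Activity was normalised to no-enzyme and no-compound control wells.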
AmpC detergent: qHTS Inhibitors of AmpC Beta-Lactamase (assay with detergent). P00811. AmpC hydrolysis of nitrocefin, absorbance 480 nm, 0.01% Triton. Potency, µM (titrated, usually from 114 µM), without a hit: at the top dose activity change, negative = inhibition, hits mostly inhibitors. actives 0.041% (n = 370,000). AID 485294, 2010;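 further: 0% = no-compound wells and -100% = no-enzyme wells; nearly all actives have a fitted effect of over 25% in size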
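20 mM phosphate pH 7.0 + 0.01% (detergent screen) or 0.0001% Triton X-100; 5.3 nM AmpC reagent; cpd preinc 15 min RT; nitrocefin (800 uM stock) to start; A480 q20 s × 4 min; Activity was normalised to no-enzyme and no-compound control wells.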
SARS PLP yeast: qHTS of Yeast-based Assay for SARS-CoV PLP | S. cerevisiae expressing SARS-CoV PLpro, growth rescue | Potency, µM (top dose mostly 32.9 µM), without a hit: at the highest dose activity, positive = growth rescue, hits mostly activators | actives 0.19% (n = 330,000); calls by dose curve; further: 0% is about no effect; nearly all actives have a fitted effect of over 55% in size
Sm TGR inh: qHTS Assay for the Inhibitors of Schistosoma Mansoni Peroxiredoxins; Schistosoma mansoni thioredoxin glutathione reductase (TGR), Q962Y6; purified TGR, DTNB reduction, TNB absorbance 405 nm; Potency, µM (top dose mostly 114 µM), for the others: top-dose activity change, negative = inhibition, hits mostly inhibitors; actives 3% (n = 360,000); AID 485364, 2010; further: on the % scale 0 is the no-effect control and ±100 the full control effect; nearly all actives have a fitted effect of over 60% in size
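First, TGR (20 nM dispensed) and NADPH were mixed with compound. Second, a 15 min room-temperature incubation followed. Third, further NADPH and then DTNB were added to start the reaction. Finally, TNB absorbance was monitored kinetically.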
RE007 growth inh: qHTS Assay for Inhibitors of the HIV-1 protein Vpr | S. pombe RE007 Vpr strain, BacTiter-Glo ATP luminescence, 24 h | Potency, µM (highest dose often 92.2 µM), inactives show at the highest dose activity change, negative = less growth, hits mostly inhibitors | actives 0.21% (n = 360,000); active means well fitted falling curve with a large enough effect; inconclusive means small, poorly fitted or top-dose-only effect; inactive means no such curve, though single readings can be large or run the other way; further: on the % scale 0 is the no-effect control and ±100 the full control effect; nearly all actives have a fitted effect of over 50% in size
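Fission yeast strain RE007, carrying one chromosomally integrated HIV-1 vpr copy, was seeded at OD 0.01 in PMG+AL medium with 23 nL pinned compound. After 24 h at 30 °C and 99% humidity, viability was read by BacTiter-Glo luminescence.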
Active calls of the source: *; ? = inconclusive; · = no result given; [ ] = dose if it differs, or a comment. A selection: hits, their analogues and other compounds. The true share with any hit is near 3.3%. Unless noted, the call rests on the fitted dose curve; in most records, active means well fitted curve in the direction sought with a large enough effect; inconclusive means small, poorly fitted or top-dose-only effect, or another doubt; inactive means no such curve, though single readings can be large; an effect the other way counts as inactive or inconclusive. Potency means the concentration at half of the fitted maximal effect.

SMILES | TbPYK inhibitor | AmpC no deterg | AmpC detergent | SARS PLP yeast | Sm TGR inh | RE007 growth inh
O=C(Nc1ccccc1C(=O)Nc1ccccc1)c1ccco1 | -0.2% | -35.2% | -10.4% | -0.6% | 4.6% | 3.4%
CC1CCN(S(=O)(=O)c2cc(C(=O)N3CCN(c4cccc(Cl)c4)CC3)n(C)c2)CC1 | -1.3% | · | -3.3% | · | -3.9% | ·
CCOC(=O)c1c(C)nc2c(c1-c1cc(OC)ccc1OC)C(=O)c1ccccc1-2 | · | -9.2% | 2.4% | 1.1% | 0.1% | 13.8%[3.69 µM]
N=c1c(S(=O)(=O)c2ccc(Cl)cc2)cc2c(=O)n3ccccc3nc2n1CCN1CCOCC1 | 2.7% | 84.4% | ? | -3.5% | 44.7µM* | 18.4%
COc1cccc(-n2c(O)c(C=NCc3ccc4c(c3)OCO4)c(=O)[nH]c2=O)c1 | -18.8% | -28.1% | -6.7% | 3.2% | -0.3% | -21.9%
CCCN(CCC)C(=O)Cn1c(=O)n(CCCCC(=O)NC2CCCC2)c(=O)c2ccccc21 | 2.3% | 0.316µM* | -1.2% | 1.2% | 0.9% | -4.6%
COC(=O)/C(=C/c1ccco1)NC(=O)c1ccccc1 | -11.2% | -25.4% | 5.1% | 19.2% | -4.9% | 6.4%
COc1ccc(C(=O)Nc2ccc(N3CCOCC3)cc2)cc1S(=O)(=O)N1CCOCC1 | 2.1% | 3.3% | 1.2% | -0.6% | 5.8% | 0.5%
O=C(NC1CCS(=O)(=O)C1)/C(=C\c1ccco1)NC(=O)c1ccccc1 (stereo not given) | -6.5% | -19.1% | 0.8% | 0.5% | 35.5µM* | -13.6%
CCOc1ccc(NC(=O)NC(C)c2c(-n3cccc3)sc3c2CCN(CC)C3)cc1 (stereo not given) | 0.0% | · | 12.4% | · | -9.2% | ·
O=C1C(Cl)=C(NS(=O)(=O)c2ccc([N+](=O)[O-])cc2)C(=O)c2ccccc21 | -21.8% | -29.4% | ? | -0.3% | 0.891µM* | -25.1%
O=C(c1ccc2nc(-c3ccco3)c(-c3ccco3)nc2c1)N1CCC2(CC1)OCCO2 | -9.4% | 72.1% | -2.8% | 11.9% | 1.58µM* | -8.6%
COc1ccc(NC(=O)c2cc(-c3cc(C)cc(C)c3O)n[nH]2)cc1Cl | · | 11.2µM* | -0.5% | -11.8% | -3.5% | 9.6%[3.69 µM]
CCOC(=O)C1=C(C)OC(=Cc2ccc(OC)cc2)C1=O | -4.2% | · | · | · | · | -13.2%
COc1ccc(NC(=O)c2cc(-c3ccccc3O)n[nH]2)cc1Cl | -16.6% | -58.3% | 1.1% | 2.1% | -0.3% | -13.4%
CC(=O)c1ccc(-n2c(CCC(=O)O)ccc2-c2cccs2)cc1 | ? | -24.2% | 15.2% | -7.7% | 0.891µM* | -22.4%
CC(=O)N(CCC(c1ccco1)C(C)C)Cc1ccc(OC(C)C)cc1 (stereo not given) | 1.7% | 128.8% | 3.8% | 0.8% | ? | 3.5%
COc1ccc(C(=O)c2coc3ccc(O)c(CN4CCCCC4)c23)cc1 | -4.0% | 39.8µM* | 3.4% | 28.2% | -4.9% | -5.4%
CCOc1ccc(-c2cc(OC(=O)c3ccccc3)c3c(C)oc(C)c3c(=O)c2)cc1 | -2.2% | · | 14.6% | · | 50.1µM* | ·
COc1cc(CN(C(=O)COc2ccc(Cl)cc2)c2ccccn2)cc(OC)c1OC | 2.7% | · | -8.3% | · | 1.4% | ·
O=C(Nc1cccc(O)c1)c1ccc2c(c1)C(=O)N(Cc1ccco1)C2=O | 3.1% | -48.5% | 0.3% | -0.8% | -26.6% | 26.1%
CC1=CC(=O)C(C(C)C)=C/C1=N\OC(=O)c1cccc2nc(C)oc12 | 7.7% | -19.1% | -12.6% | 1.8% | -12.3% | -15.1%
CC1CCN(S(=O)(=O)c2ccc3c(ccc(=O)n3CC(=O)NCc3ccccc3Cl)c2)CC1 | 1.0% | · | 2.1% | · | 8.5% | ·
O=C(N/N=C/C=C/c1ccco1)c1ccccc1Cl | -16.7% | -43.3% | -13.8% | 0.7% | ? | -14.5%

High-throughput results: PubChem BioAssay, National Center for Advancing Translational Sciences (NCATS)
